From ChEMBL document CHEMBL3988442, “University of Dundee, Small-Polar-MMV Screening Library” (2021)
For some assays here: Measured potencies and affinities stand elsewhere.

How the values were obtained:
Set-up in all cases: scale not given: direction of the effect not stated beside the values
[1] = biological target: Protein translocase subunit SecA (Escherichia coli (strain K12)) (UniProt P10408); assay: Assay to Identify E. coli SecA ATPase Inhibitors; assay type: functional; details: 30 µM
[2] = biological target: T1, Ubiquitin-activating enzyme e1, putative (Leishmania donovani (strain BPK282A1)) (UniProt E9BSI1); assay: Leishmania donovani Ubiquitin Activating Enzyme (LdE1); assay type: functional; details: 30 µM
T1 sequence (whole entry): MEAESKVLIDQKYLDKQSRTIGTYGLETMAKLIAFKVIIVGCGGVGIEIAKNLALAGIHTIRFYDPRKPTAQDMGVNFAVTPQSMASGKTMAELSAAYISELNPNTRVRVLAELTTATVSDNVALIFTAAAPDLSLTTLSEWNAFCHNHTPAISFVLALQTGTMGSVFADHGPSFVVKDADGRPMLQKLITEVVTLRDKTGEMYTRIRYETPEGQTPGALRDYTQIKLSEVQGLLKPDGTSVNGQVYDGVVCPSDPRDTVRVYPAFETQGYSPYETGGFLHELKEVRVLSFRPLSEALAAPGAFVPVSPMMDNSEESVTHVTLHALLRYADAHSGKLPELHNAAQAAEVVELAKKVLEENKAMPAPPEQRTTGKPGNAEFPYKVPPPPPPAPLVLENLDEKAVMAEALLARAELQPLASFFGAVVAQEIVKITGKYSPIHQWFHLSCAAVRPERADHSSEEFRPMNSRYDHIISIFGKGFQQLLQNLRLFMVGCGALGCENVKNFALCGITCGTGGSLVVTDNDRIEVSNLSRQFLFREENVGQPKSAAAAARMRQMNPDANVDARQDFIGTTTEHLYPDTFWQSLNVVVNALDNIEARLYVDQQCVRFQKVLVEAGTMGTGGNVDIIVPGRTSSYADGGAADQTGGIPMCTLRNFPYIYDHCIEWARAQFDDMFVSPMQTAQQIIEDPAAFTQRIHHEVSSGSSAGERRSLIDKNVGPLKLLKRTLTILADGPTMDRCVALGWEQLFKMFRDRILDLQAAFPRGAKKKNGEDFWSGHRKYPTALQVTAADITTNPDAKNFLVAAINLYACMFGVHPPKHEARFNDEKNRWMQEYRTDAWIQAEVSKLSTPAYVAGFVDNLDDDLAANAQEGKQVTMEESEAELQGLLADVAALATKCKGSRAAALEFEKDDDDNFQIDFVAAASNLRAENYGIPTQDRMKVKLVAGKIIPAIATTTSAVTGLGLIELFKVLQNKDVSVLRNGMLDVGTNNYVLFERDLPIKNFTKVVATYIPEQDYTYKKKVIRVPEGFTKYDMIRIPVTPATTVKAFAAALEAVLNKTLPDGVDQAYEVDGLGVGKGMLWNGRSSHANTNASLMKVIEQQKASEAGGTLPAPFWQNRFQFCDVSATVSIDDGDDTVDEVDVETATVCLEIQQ

[3] = biological target: AMP-activated protein kinase, AMPK (Homo sapiens) (UniProt P54646+O43741+P54619+Q9UGJ0+Q9Y478+Q13131+Q9UGI9); assay: AMP-dependent Kinase enzyme assay. An in vitro enzyme assay that detects ADP turnover that is directly proportional to AMPK activity. This uses naive AMPK that is activated during the assay with MK-8722; assay type: functional; details: 30 µM
[4] = biological target: Sialic acid-binding Ig-like lectin 9 (Homo sapiens) (UniProt Q9Y336); assay: Hs-Siglec9 ALPHAscreen SOP 20170721; details: 10 µM
[5] = tested on: Trypanosoma cruzi; assay: Trypanosoma cruzi phosphomannomutase and mannose-1-phosphate guanylyltransferase assay; assay type: functional; details: 10 µM
[6] = biological target: T2, Arginase-2, mitochondrial (Homo sapiens) (UniProt P78540); assay: in vitro enzyme assay to detect the production of urea directly proportional to the activity of Arginase II; assay type: functional; details: 33.3 µM; note: in the data most compounds retested in dose-response had high values
T2 sequence (whole entry): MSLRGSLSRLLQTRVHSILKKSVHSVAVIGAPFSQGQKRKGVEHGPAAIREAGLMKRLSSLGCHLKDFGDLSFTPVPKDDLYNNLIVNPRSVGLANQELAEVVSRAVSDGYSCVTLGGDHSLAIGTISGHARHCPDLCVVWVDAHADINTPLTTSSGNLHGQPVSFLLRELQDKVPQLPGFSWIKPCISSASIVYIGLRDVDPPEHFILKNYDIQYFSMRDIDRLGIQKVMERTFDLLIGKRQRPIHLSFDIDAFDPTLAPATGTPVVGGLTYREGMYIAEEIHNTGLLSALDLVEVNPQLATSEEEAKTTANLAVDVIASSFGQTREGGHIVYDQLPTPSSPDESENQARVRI

[7] = biological target: T3, Proteasome subunit beta (Trypanosoma cruzi) (UniProt O96673); assay: Trypanosoma cruzi proteasome chymotrypsin-like activity (TcProtChymo) assay.; note: in the data most compounds retested in dose-response had high values; assay type: functional; details: 9.37 µM
T3 sequence (whole entry): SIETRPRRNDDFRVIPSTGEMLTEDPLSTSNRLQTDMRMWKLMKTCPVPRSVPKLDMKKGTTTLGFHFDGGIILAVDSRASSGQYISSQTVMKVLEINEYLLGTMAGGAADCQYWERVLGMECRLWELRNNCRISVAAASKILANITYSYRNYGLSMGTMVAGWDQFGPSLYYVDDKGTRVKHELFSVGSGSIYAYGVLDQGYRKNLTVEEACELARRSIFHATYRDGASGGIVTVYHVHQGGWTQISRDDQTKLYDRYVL

[8] = organism: Homo sapiens; assay: To identify inhibition of the IFN signalling (Jak-Stat) pathway via expression of an eGFP reporter gene under the control of an IFN-stimulated response element (ISRE) containing MxA promoter.; assay type: functional; details: 30 µM
[9] = biological target: T4, Tyrosyl-tRNA synthetase, putative (Trypanosoma cruzi (strain CL Brener)) (UniProt Q4DSP6); assay: Trypanosoma cruzi tyrosyl tRNA synthetase (TcYRS) _High Tyrosine SOP; assay type: functional; details: 30 µM; note: in the data most compounds retested in dose-response had high values
T4 sequence (whole entry): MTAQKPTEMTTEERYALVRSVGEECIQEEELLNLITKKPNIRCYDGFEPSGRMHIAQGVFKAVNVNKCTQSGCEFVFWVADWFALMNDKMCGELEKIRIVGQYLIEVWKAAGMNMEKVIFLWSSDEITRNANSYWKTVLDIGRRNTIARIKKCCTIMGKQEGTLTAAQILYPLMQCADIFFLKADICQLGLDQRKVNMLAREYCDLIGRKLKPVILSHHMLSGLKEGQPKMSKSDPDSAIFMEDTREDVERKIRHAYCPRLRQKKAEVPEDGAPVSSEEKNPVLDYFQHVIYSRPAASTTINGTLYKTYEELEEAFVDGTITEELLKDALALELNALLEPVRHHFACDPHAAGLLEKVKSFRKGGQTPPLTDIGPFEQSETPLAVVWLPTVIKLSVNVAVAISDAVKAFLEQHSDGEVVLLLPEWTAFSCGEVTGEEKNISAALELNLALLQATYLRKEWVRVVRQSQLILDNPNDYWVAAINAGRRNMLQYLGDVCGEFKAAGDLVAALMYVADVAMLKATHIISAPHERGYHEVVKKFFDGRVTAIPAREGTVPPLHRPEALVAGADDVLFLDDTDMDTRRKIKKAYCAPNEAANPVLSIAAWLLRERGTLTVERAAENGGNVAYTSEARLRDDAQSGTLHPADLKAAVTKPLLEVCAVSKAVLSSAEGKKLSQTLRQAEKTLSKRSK

[10] = biological target: T4, Tyrosyl-tRNA synthetase, putative (Trypanosoma cruzi (strain CL Brener)); assay: Trypanosoma cruzi tyrosyl tRNA synthetase (TcYRS) SOP; assay type: functional; details: 30 µM
[11] = biological target: Chromo domain-containing protein 1 (Saccharomyces cerevisiae (strain ATCC 204508 / S288c) (Baker's yeast)) (UniProt P32657); assay: ScCHD-1 Enzyme Inhibition Assay; assay type: functional; details: 30 µM; note: in the data most compounds retested in dose-response had high values
Chromo domain-containing protein 1 (Saccharomyces cerevisiae (strain ATCC 204508 / S288c) (Baker's yeast)), sequence (P32657 whole entry, the tested form may be a part): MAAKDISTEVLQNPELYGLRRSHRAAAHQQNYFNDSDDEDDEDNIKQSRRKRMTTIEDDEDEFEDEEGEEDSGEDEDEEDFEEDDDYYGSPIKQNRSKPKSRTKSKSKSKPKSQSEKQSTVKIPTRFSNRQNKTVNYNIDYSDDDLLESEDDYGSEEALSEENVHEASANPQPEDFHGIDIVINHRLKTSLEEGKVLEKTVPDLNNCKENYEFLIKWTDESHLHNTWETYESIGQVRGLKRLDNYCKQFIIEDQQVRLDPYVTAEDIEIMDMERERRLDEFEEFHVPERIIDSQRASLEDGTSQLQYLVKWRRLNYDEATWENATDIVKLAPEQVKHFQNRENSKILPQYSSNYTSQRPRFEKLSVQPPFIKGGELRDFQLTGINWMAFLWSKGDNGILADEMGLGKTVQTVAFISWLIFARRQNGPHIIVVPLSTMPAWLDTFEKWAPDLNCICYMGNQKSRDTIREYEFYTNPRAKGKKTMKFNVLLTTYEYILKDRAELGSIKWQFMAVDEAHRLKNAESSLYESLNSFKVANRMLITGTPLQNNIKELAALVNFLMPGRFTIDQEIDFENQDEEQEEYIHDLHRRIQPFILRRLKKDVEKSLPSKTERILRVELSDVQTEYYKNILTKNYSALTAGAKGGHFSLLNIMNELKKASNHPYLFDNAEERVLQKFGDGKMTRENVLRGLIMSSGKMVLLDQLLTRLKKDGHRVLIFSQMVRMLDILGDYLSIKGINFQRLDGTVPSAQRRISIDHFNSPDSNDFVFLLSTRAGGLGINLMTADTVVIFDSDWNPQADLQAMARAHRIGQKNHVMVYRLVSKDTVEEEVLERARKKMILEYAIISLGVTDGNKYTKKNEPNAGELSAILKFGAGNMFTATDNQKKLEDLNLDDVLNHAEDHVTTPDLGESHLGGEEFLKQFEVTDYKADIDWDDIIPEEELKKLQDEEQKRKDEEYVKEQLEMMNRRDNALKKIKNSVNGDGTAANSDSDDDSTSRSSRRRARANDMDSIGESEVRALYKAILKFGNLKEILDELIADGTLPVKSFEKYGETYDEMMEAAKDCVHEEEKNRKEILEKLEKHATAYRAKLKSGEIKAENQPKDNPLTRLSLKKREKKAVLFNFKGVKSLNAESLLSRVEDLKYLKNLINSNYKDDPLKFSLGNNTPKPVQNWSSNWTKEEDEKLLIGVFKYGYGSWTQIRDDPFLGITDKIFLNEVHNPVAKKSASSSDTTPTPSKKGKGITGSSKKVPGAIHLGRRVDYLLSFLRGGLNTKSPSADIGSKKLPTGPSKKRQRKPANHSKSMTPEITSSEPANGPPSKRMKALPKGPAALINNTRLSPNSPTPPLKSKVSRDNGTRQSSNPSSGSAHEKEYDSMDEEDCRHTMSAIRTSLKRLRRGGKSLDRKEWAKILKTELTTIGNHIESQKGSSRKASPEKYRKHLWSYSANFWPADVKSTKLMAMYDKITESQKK

Protein translocase subunit SecA (Escherichia coli (strain K12)), sequence (P10408 whole entry): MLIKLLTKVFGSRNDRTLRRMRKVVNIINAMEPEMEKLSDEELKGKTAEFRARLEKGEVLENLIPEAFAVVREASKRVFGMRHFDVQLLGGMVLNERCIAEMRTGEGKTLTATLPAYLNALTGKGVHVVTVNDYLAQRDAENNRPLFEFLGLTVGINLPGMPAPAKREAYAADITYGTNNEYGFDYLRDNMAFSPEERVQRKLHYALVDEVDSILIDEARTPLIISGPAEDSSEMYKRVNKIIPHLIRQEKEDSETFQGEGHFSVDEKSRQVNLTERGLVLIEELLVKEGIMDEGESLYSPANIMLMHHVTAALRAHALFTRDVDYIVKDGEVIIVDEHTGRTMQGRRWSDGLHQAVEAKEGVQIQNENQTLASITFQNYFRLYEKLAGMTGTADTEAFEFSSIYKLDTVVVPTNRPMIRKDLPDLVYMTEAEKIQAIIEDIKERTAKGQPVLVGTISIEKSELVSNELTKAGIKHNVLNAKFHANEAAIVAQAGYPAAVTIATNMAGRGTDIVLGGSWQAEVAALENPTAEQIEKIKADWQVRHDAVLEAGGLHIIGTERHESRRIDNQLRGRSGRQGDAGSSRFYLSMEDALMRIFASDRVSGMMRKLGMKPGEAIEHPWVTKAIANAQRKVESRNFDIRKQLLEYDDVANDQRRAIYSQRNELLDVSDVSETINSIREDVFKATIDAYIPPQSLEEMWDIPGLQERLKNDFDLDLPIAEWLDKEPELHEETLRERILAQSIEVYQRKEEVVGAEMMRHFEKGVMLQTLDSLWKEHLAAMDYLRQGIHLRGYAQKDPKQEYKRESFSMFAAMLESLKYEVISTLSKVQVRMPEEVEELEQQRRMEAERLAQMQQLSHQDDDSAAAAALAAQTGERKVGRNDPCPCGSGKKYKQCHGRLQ
Sialic acid-binding Ig-like lectin 9 (Homo sapiens), sequence (Q9Y336 whole entry): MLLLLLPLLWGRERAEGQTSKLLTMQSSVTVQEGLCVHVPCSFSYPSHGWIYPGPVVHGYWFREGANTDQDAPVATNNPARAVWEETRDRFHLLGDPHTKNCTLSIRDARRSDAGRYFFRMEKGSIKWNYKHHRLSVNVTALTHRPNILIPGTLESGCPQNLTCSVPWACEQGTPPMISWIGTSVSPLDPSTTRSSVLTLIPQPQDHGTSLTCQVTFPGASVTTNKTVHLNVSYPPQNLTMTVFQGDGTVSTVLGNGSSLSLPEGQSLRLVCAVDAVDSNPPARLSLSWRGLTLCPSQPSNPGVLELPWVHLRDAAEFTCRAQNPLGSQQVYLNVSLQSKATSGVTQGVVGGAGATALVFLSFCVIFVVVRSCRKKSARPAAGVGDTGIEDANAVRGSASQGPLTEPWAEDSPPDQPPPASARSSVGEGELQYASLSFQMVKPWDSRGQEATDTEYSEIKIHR

Structure (SMILES) | Percent Effect [1] [%] | Percent Effect [2] [%] | Percent Effect [3] [%] | Percent Effect [4] [%] | Percent Effect [5] [%] | Percent Effect [6] [%] | Percent Effect [7] [%] | Percent Effect [8] [%] | Percent Effect [9] [%] | Percent Effect [10] [%] | Percent Effect [11] [%]
Cc1nn(C)c(N2CCOCC2)c1CNC1CCN(C(C)(C)C)CC1 | -2.55 | 20.2 | -9.63 | -2.51 | -1.42 | -0.38 | 13.5 | 10.5 | 5.42 | 16.5 | -4.24
O=C(Nc1ccc(CCN2CCC(O)CC2)cc1)C1CCOCC1 | -1.94 | 2.7 | -6.78 | 11.5 | 4.18 | -1.66 | 1.98 | 3.22 | 5.94 | 11 | -3.93
CNS(=O)(=O)c1ccc(C(=O)NC2CCc3nc(C)cn3C2)o1 (configuration not stated) | -4.88 | 7.89 | 5.73 | 6.53 | 2.26 | -3.45 | 11 | -11.5 | 3.43 | 17.1 | -10.4
CCC(=O)Nc1nnc(CCOc2cccc(OC)c2)s1 | -4.51 | -6.67 | 42.3 | 1.2 | -3.54 | -4.4 | 9.43 | 7.09 | 0 | -7.69 | -2
Fc1cccc(Oc2ccc(CNCC3CNc4ccnn4C3)cn2)c1 (configuration not stated) | -2.95 | 13 | -2.17 | 5.01 | 10.5 | 2.85 | 8.28 | 8.31 | 37.9 | 43.9 | -12.1
Cn1nc(C2CCCN(Cc3ccsc3)C2)c2nccnc21 (configuration not stated) | -0.97 | 9.46 | 11.9 | -2.94 | -2.37 | -0.696 | 4.68 | 3.34 | 1.07 | 6.49 | -19.8
CCc1ccc(C(=O)N2CCN(CC(C)O)CC2)o1 (configuration not stated) | 0.315 | 21.1 | -5.4 | -6.92 | 5.08 | 6.13 | 16.2 | 3.74 | 1.47 | 19.5 | -12.7
FC(F)(F)c1cccc(C2(CNCc3ccncc3)CCOCC2)c1 | -0.743 | 10.8 | -6.5 | -1.68 | -2.34 | -1.67 | 13.9 | 23.6 | 7.92 | 11 | 16.9
Cc1ncsc1C(=O)N(C)Cc1cccc(Cl)c1 | 0.989 | 18.4 | -2.9 | -2.59 | 2.44 | -2.3 | 20.6 | 7.48 | 5.39 | 19.5 | -10.9
Cn1nnc2c1C(COCc1ccccn1)CN(C(=O)c1cccs1)C2 (configuration not stated) | 3.29 | 16.4 | -9.82 | 5.59 | 1.59 | -7.19 | 13.6 | 36.4 | 6.25 | 23.5 | -1.99
Cn1cc(CN2CCCN(C(=O)c3ccc4c(c3)COC4)CC2)cn1 | -5.64 | 18.4 | -1.04 | 13.2 | -3.27 | -2.16 | 12.6 | 8.45 | 7.39 | 11.1 | -0.916
Cc1cccc(-n2cc(C(=O)N3CCCC(n4cccn4)C3)nn2)c1 (configuration not stated) | -6.43 | 23.4 | -0.0164 | -1.49 | 5.78 | -2.74 | 27.4 | 4.51 | 6.67 | 25.9 | -14.2
CCCn1nc2c(cc1=O)CN(CCS(C)(=O)=O)CC2 | -6.22 | -5.41 | -30.8 | 22.6 | 2.17 | -6.01 | 7.75 | 7.82 | 8.37 | 16.1 | -11.1
O=S1(=O)CCN(Cc2cccnc2)[C@H]2CCN(c3ncccn3)CC[C@H]21 | -8.77 | -2.7 | -0.0275 | 20.3 | -3.91 | -0.417 | -2.62 | 16.4 | 3.96 | -1.22 | 0.188
Cc1c(C(=O)NC(CN2CCCC2=O)c2ccccc2)cnn1C (configuration not stated) | 0.252 | 10.5 | 1.96 | -5.31 | -4.7 | 6.9 | 7.69 | 19 | 3.43 | 9.76 | -6.11
CC(C)c1nn(C)c(Cl)c1CNCC(O)c1cccc(F)c1 (configuration not stated) | -7.69 | 5.2 | -1.22 | -3.98 | 7.35 | -2.32 | 15.8 | 4.38 | 7.62 | 30.6 | -7
CN(Cc1cnn(C)c1)C(=O)c1ccc(=O)n(C)n1 | -3.21 | 7.89 | 2.81 | -2.3 | 5.16 | -5.92 | 12.9 | 9.62 | 6.38 | 10.4 | -4.41
O=C(NCCCN1CCOCC1)Nc1cnc2cc(Cl)ccc2c1O | 0.589 | 17.6 | 9.55 | -8.53 | -3.16 | -5.34 | 12.8 | 31.9 | 0 | 1.3 | -6.01
Cc1ccccc1CS(=O)(=O)NCCCN1CCCCC1 | -6.3 | 5.33 | 6.44 | 24.2 | 0.292 | 2.6 | 6.63 | 7.26 | 1.64 | 3.7 | -2.2
CCn1nc(C)c2nc(C(C)C)nc(NCCCO)c21 | -2.47 | 12 | 4.47 | 13.2 | 1.97 | 0.176 | 12.6 | 33.7 | 4.23 | 12.8 | -6.99
CCCN1CCN(C(=O)c2scnc2C)CC1 | -7.16 | 10.5 | 0.673 | 9.57 | 2.82 | 0 | 9.3 | -10.2 | 1.06 | 10.4 | -4.16
Cc1nc2n(n1)CC(NCc1cc(Cl)c3c(c1)OCCCO3)CC2 (configuration not stated) | -6.19 | 15.8 | -7.14 | 11.4 | 5.51 | -1.44 | 6.01 | 6.53 | 6.4 | 25.9 | -3.53
